# High-throughput results as filed in PubChem.
# HepG2 tox: qHTS for Inhibitors of TGF-b: Cytotox Counterscreen. HepG2 CAGA-GFP viability, ATP luminescence, 18 h. Potency, µM (series often up to 46.1 µM), for inactives: at the top dose activity change, negative = cytotoxicity, actives largely listed as cytotoxic. 410,000 tested, 0.76% active
#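 CellTiter-Glo luminescence gave cytotoxicity after 18 hours at 37 degrees C. The cells were HepG2 CAGA-GFP in 1% FBS DMEM, stimulated with 500 pg/mL TGF-beta after compound addition. %Activity was normalised to no-cell wells (complete cell-killing) and DMSO (no toxicity), and curves were fitted and classified.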
# HT1080NT lethal: qHTS for induction of synthetic lethality in tumor cells producing 2HG: qHTS for the HT-1080-NT fibrosarcoma cell line; HT-1080-NT fibrosarcoma viability, CellTiter-Glo ATP luminescence, 48 h; Potency, µM (titrated, usually from 46.1 µM), for the others: top-dose activity, negative = less viability, actives largely listed as cytotoxic; 360,000 tested, 1.6% active; AID 686970, 2013;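 note: NT is the 2HG producing partner of a matched IDH1 knockdown line; 0% = DMSO-treated cells and -100% = media-only wells without cells; nearly all actives have a fitted effect of over 55% in size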
#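 Luminescent CellTiter-Glo readout after 48 hours of compound exposure at 37 degrees C defined viability of HT-1080-NT cells. Activity was normalized to DMSO wells and cell-free media wells; concentration-response curves were fitted and assigned curve classes.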
# KB-3-1 tox: qHTS assay for MDR1-selective chemotherapeutics: Primary screen using the parental adenocarcinoma cell KB-3-1 | KB-3-1 viability, CellTiter-Glo ATP luminescence, 72 h | Potency, µM (highest dose often 46.1 µM), most hits filed as cytotoxic | 400,000 tested, 1.4% active | AID 1347075, 2019; note: % is set by controls: 0 for no effect and ±100 for the full control effect; nearly all actives have a fitted effect of over 60% in size
#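 Using CellTiter-Glo luminescence, growth of non-resistant KB-3-1 adenocarcinoma cells is assessed 72 h after pin-tool compound addition at 37 °C. Normalized responses across the concentration series yield fitted curves.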
# HT1080 IDH1KD tx: qHTS for induction of synthetic lethality in tumor cells producing 2HG: qHTS for the HT-1080-IDH1KD cell line | 360,000 tested, 2% active | HT-1080 IDH1 knockdown viability, ATP luminescence, 48 h | Potency, µM (series often up to 46.1 µM), for inactives: at the top dose activity, negative = toxicity, usual class: cytotoxic;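 note: 0% = DMSO wells and -100% = cell-free medium wells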
#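 Cytotoxicity counter-line: IDH1KD HT-1080, 48 h, CellTiter-Glo. Curves classed by r2, magnitude and activity.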
# KB-V1 cytotox: qHTS assay for MDR1-selective chemotherapeutics: Primary screen using the drug-selected MDR subline cells KB-V1. 400,000 tested, 3.4% active. KB-V1 MDR cells viability, CellTiter-Glo, 72 h. Potency, µM (doses to about 46.1 µM), most hits filed as cytotoxic; note: % is set by controls: 0 for no effect and ±100 for the full control effect; nearly all actives have a fitted effect of over 60% in size
#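 Readout: CellTiter-Glo luminescence, 10 min after addition. Cells: KB-V1 MDR subline, 72 h at 37 degrees C with compound. Analysis: corrected, normalized data fitted to concentration-effect curves.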
# TGFb SMAD3 inh: qHTS for Inhibitors of TGF-b | HepG2 CAGA-GFP TGF-b/SMAD3 reporter, GFP fluorescence, 18 h; TGF-beta stimulated, 500 pg/mL final | Potency, µM (series often up to 46.1 µM), inactives show at the highest dose activity, negative = inhibition, usual class: inhibitors | 410,000 tested, 1.2% active; note: % is set by controls: 0 for no effect and ±100 for the full control effect; nearly all actives have a fitted effect of over 65% in size
#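 TGF-beta reporter screen: HEPG2 CAGA-GFP, 1% FBS, 500 pg/mL TGF-beta final, 18 h; per-cell GFP summed per well; curves fitted and categorized by class.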
# * marks the source's active call; other numbers are inactive results; i = inactive; ? = inconclusive; / = not tested or not shown; ! = not active in a repeat; [ ] = remark or other dose. Shown are actives, neighbours in structure and some others; about 6.6% of the full set was active somewhere. Calls come from the whole dose curve; as a rule, active = well fitted curve in the direction sought with a large enough effect; inconclusive = small, poorly fitted or top-dose-only effect, or another doubt; inactive = no such curve, though single readings can be large; an effect the other way counts as inactive or inconclusive. Potency is the fitted concentration of half-maximal effect.
SMILES,HepG2 tox,HT1080NT lethal,KB-3-1 tox,HT1080 IDH1KD tx,KB-V1 cytotox,TGFb SMAD3 inh
COc1ccc(-c2noc(N3CCC(C(=O)N4CCN(c5cccc(OC)c5)CC4)CC3)n2)cc1,0.7%,/,/,/,/,-2.3%
CCN(C(=O)CSc1nc2ccccc2c2nc(CCn3c(C)nc4ccccc43)nn12)c1cccc(C)c1,-30.6%,/,i,/,i,-4.6%
COc1ccc(-n2c(=O)c3c4c(sc3n(Cc3cc(=O)n5c(C)cccc5n3)c2=O)CCC4)c(OC)c1,-7.5%,/,i,/,i,?
O=c1ccc(C(F)(F)F)cn1Cc1cc(=O)n2ccsc2n1,-62.2%,0.2%,i,?,i,6.7%
COc1ccc(S(=O)(=O)N2CCCC2CNC(=O)C(=O)Nc2ccc(C)cc2)cc1 (stereo not drawn),-8.2%,-4.6%,i,2.4%,i,0.9%
Oc1ccc(CNc2ccccc2F)c2cccnc12,-24.1%,?,20.6µM*!,?,?,7.08µM*
CC(=O)N/N=C(\C)c1ccc2c(c1)OCCO2,0.2%,-0.3%,?,0.3%,23.1µM*,0.9%
Cc1c2cnn(-c3ccccc3)c(=O)c2c(C)n1CCCC(=O)Nc1ccc(F)cc1F,-17.4%,/,i,/,i,?
NS(=O)(=O)c1ccc(CCNC(=O)CNC(=O)c2ccc(Br)o2)cc1,2.7%,-0.4%[9.24 µM],i,6.7%,?,17.1%
Cc1ccccc1NC(=S)NCCc1ccccc1,-0.4%,5.9%,i,0.1%,16.4µM*,4.4%
CC1CCC(C(C)C)C(OC(=O)Cn2c(-c3ccc(F)cc3)[n+](C)c3ccccc32)C1 (stereo not drawn),-50.9%,18.4µM*,?,10.3µM*,i,8.91µM*
CC1(Cc2ccccc2OC(F)(F)F)C(=O)Nc2ccc(OC(F)(F)F)cc21 (stereo not drawn),-106.0%,?,i,20.6µM*,i,?
CC(=NNC(N)=S)c1ccc2cc3c(cc2c1)OCO3,-92.0%,-10.2%,?,-23.8%,0.581µM*,?
Cc1c(C(=O)NCc2cccnc2)oc2ccc(S(=O)(=O)N3CCCCC3)cc12,-41.3%,?,?,14.1µM*,?,-4.3%
CCN(CCCNC(=O)c1cc2c(=O)n(CC)c3ccccc3c2s1)c1ccccc1,-34.0%,/,i,/,i,?
C=CCn1c(Sc2ncc([N+](=O)[O-])s2)n[nH]c1=O,-105.1%,5.8µM*,?,5.17µM*,i,3.55µM*
CCc1nc2ccc(C(=O)N(C)CCN(C)C)cn2c1N(C)CCC(C)C,-24.0%,-25.6%,i,0.9%,i,-4.0%
COc1cc(OC)cc(C(=O)N/N=C/c2ccc(OC)c(COc3ccc(F)cc3)c2)c1,-0.8%,?,?,5.17µM*,10.3µM*,?
CCC(C)C(=O)Nc1ccc(S(=O)(=O)N2CCCC2)cc1 (stereo not drawn),14.7%,0.9%,i,1.6%,i,19.8%
CN(C)CCN(C(=O)c1cccc(Cl)c1)c1nc2c(Cl)cccc2s1,-1.2%,-7.0%,i,-15.2%,i,-5.9%
COc1ccc(-c2cc(=O)c3c(C)cc(O)cc3o2)cc1,-4.1%,6.3%,i,1.5%,2.59µM*,0.5%
CCCCN(CC)C(=O)CSc1nc2n[nH]c(C)c2c(=N)n1-c1cccc(OC)c1,-29.6%,/,/,/,/,4.47µM*
O=C(CN1CCC(n2nnc3ccccc32)CC1)NCc1cccs1,1.7%,0.0%,i,2.7%,23.1µM*,-2.8%
Nc1c(NC2CCCCC2)c2ccccc2oc1=O,-23.4%,-14.2%,i,?,16.4µM*,-18.0%
Cc1cc2n(n1)CCC(=O)N2Cc1ccc(C(=O)Nc2cccc(C(F)(F)F)c2)cc1,-33.8%,/,i,/,i,-18.8%
SMILES,HepG2 tox,HT1080NT lethal,KB-3-1 tox,HT1080 IDH1KD tx,KB-V1 cytotox,TGFb SMAD3 inh
COc1ccc(-c2cc(C)no2)cc1S(=O)(=O)Nc1ccccc1,-3.6%,?,?,16.4µM*,i,-10.0%
NC(Cc1ccc(C(F)(F)F)cc1)c1csc(NC(=O)Nc2ccccc2Cl)n1 (stereo not drawn),-97.6%,14.6µM*,i,?,i,?
CC(=O)N1c2ccccc2C(=O)C1N1CCN(c2ccccc2F)CC1 (stereo not drawn),-1.4%,/,i,/,i,-18.2%
Clc1ccc(N=c2ssnc2Cl)cc1,-36.1%,-13.4%,20.6µM*,-18.1%,20.6µM*,14.1µM*
Cc1ccccc1C(=O)NN1C(=O)CSC1=S,4.4%,0.7%,i,2.9%,i,-2.7%
Cc1ccc(NC(=S)N/N=C/c2ccc(OCCC(C)C)cc2)c(C)c1,-35.6%,0.5%,i,-2.3%,16.4µM*,?
COc1ccc(CCNC(=S)N2CCC(C(=O)c3ccc(F)cc3)CC2)cc1OC,-35.8%,-17.0%,?,?,4.11µM*,11.2µM*
